This is a sample that favours compounds with a hit; in the whole collection about 19% have one here.
TDP1 cell noCPT: qHTS for Inhibitors of human tyrosyl-DNA phosphodiesterase 1 (TDP1): qHTS in cells in absence of CPT; DT40 Tdp1-/- hTDP1 cells, no CPT, ATP luminescence, 48 h; Potency, µM (doses to about 46.2 µM), most hits filed as inhibitors; 15% of 420,000 active; AID 686978, 2013; further: nearly all actives have a fitted effect of over 55% in size
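Chicken DT40 Tdp1-/- cells stably complemented with human TDP1 were seeded at 400 cells/well with DMSO in place of 20 nM camptothecin. After compound pinning, cells grew at least 48 hr at 37 °C; viability read by CellTiter-Glo luminescence.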
KB-V1 cytotox: kills drug-selected multidrug resistant KB-V1 cells | KB-V1 MDR cells viability, CellTiter-Glo, 72 h | Potency, µM (series often up to 46.1 µM), most hits filed as cytotoxic | 3.4% of 400,000 active | AID 1347076; further: nearly all actives have a fitted effect of over 60% in size
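Drug-selected KB-V1 cells, grown in DMEM lacking phenol red with 10% FBS, receive compound titrations; after three days at 37 degrees C, surviving cell ATP is quantified by CellTiter-Glo luminescence and responses normalized and curve-fitted.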
HT1080 IDH1KD tx: toxicity to HT-1080 IDH1 knockdown cells (counter line). HT-1080 IDH1 knockdown viability, ATP luminescence, 48 h. 2% of 360,000 active. Potency, µM (top dose mostly 46.1 µM), usual class: cytotoxic
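HT-1080-IDH1KD cells (IDH1 knocked down), 750/well in RPMI with 5% FBS, treated with compound 48 h at 37 degrees C. Viability by CellTiter-Glo luminescence, normalised to DMSO and no-cell wells; concentration-response curves classed.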
DT40 TDP1 CPT: DT40-hTDP1 cell growth loss with CPT; chicken DT40 Tdp1-/-;hTDP1 cells + 20 nM CPT, ATP luminescence, 48 h; Potency, µM (titrated, usually from 46.2 µM), usual class: inhibitors; 12% of 420,000 active; AID 686979; further: nearly all actives have a fitted effect of over 55% in size
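Chicken DT40 Tdp1-/- cells complemented with human TDP1, 400 cells/well, exposed to compounds plus 20 nM camptothecin for at least 48 h at 37 C; viability read as ATP content by CellTiter-Glo luminescence.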
KB-3-1 tox: KB-3-1 parental cell cytotoxicity; 1.4% of 400,000 active; KB-3-1 viability, CellTiter-Glo ATP luminescence, 72 h; Potency, µM (highest dose often 46.1 µM), actives largely listed as cytotoxic; AID 1347075; further: nearly all actives have a fitted effect of over 60% in size
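Here the drug-naive KB-3-1 line serves as comparator for MDR sub-line selectivity; cells received compound titrations, 72 h at 37 °C, then CellTiter-Glo readout.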
HT1080NT lethal: kills 2HG-producing HT-1080-NT fibrosarcoma cells | HT-1080-NT fibrosarcoma viability, CellTiter-Glo ATP luminescence, 48 h | Potency, µM (top dose mostly 46.1 µM), actives largely listed as cytotoxic | 1.6% of 360,000 active;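 further: NT is the 2HG producing partner of a matched IDH1 knockdown line; nearly all actives have a fitted effect of over 55% in size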
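Fibrosarcoma NT cells, 750 per well in 5% FBS RPMI, were exposed to compound for 48 hours. Viability: CellTiter-Glo luminescence.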
Of the large screens only hits and unclear results are named; the others gave an inactive call. The call rests on the fitted dose curve; in most records, active means well fitted curve in the direction sought with a large enough effect; inconclusive means small, poorly fitted or top-dose-only effect, or another doubt; inactive means no such curve, though single readings can be large; an effect the other way counts as inactive or inconclusive.

O=C(CSC1=NCCS1)N1CCCC1	none
O=C(NNc1cc(Cl)cc(Cl)c1)c1cccs1	TDP1 cell noCPT 18µM, HT1080 IDH1KD tx inconclusive, DT40 TDP1 CPT inconclusive, HT1080NT lethal inconclusive
Cc1nonc1CN(C)C(=O)c1ccc(OC2CCN(C(=O)c3cccnc3)CC2)cc1	none
O=C(/C=C/c1ccco1)NC(=S)NNC(=O)c1ccco1	TDP1 cell noCPT 21µM, HT1080 IDH1KD tx inconclusive, DT40 TDP1 CPT 16µM, HT1080NT lethal inconclusive
COc1ccccc1C(=O)N1CCOc2ccc(CN3CCN(Cc4ccccn4)CC3)cc2C1	none (no result: KB-V1 cytotox, HT1080 IDH1KD tx, KB-3-1 tox, HT1080NT lethal)
O=C1OCCN1/N=C/c1ccc([N+](=O)[O-])o1	TDP1 cell noCPT 15µM, DT40 TDP1 CPT 13µM
O=C(c1c[nH]c2ccccc2c1=O)N1CCCCCC1	none
O=C(NCC1(N2CCOCC2)CCCC1)c1cnn(-c2nccc(-c3ccco3)n2)c1C1CC1	DT40 TDP1 CPT inconclusive (no result: KB-V1 cytotox, HT1080 IDH1KD tx, KB-3-1 tox, HT1080NT lethal)
O=C1CN(c2ccc(Cl)cc2)C2(CCCCC2)S1	TDP1 cell noCPT inconclusive, DT40 TDP1 CPT 29.1µM
COC(=O)c1cccc(C23CC4(C2)[C@H](CN(Cc2cccnc2)[C@@H]4c2ccccc2)C3c2ccc(Cl)nc2)c1 (stereo partly drawn)	TDP1 cell noCPT inconclusive, DT40 TDP1 CPT inconclusive, KB-3-1 tox inconclusive
COc1ccc(S(=O)(=O)NCC(c2ccc3c(c2)OCO3)N2CCN(c3ccccc3)CC2)cc1 (stereo not drawn)	TDP1 cell noCPT 23µM, DT40 TDP1 CPT inconclusive
CS(=O)(=O)N1CCCC(C(=O)Nc2ccc(F)cc2)C1 (stereo not drawn)	none
COCCNC(=O)CSC1=N/C(=C/c2ccc(Cl)c(Cl)c2)C(=O)N1c1ccccc1F	TDP1 cell noCPT 20.6µM, HT1080 IDH1KD tx inconclusive, DT40 TDP1 CPT 14.6µM, HT1080NT lethal inconclusive
Cc1cc(C)cc(NC(=O)Cn2nnc(-c3ccccc3F)n2)c1	TDP1 cell noCPT inconclusive (no result: KB-V1 cytotox, HT1080 IDH1KD tx, KB-3-1 tox, HT1080NT lethal)
CC(CNC(=O)C1CCN(C(=O)c2cc3sccc3n2C)CC1)c1ccccc1 (stereo not drawn)	TDP1 cell noCPT inconclusive, DT40 TDP1 CPT inconclusive (no result: HT1080 IDH1KD tx, HT1080NT lethal)
O=C(c1ccc2c(c1)N(Cc1ccc(F)cc1)C(=O)c1ccccc1S2=O)N1CCC(Cc2ccccc2)CC1 (stereo not drawn)	TDP1 cell noCPT 14.6µM, KB-V1 cytotox inconclusive, DT40 TDP1 CPT 16.4µM, KB-3-1 tox inconclusive (no result: HT1080 IDH1KD tx, HT1080NT lethal)
CC1(OC(=O)C2CCCC2)C(=O)C=C2C=C(c3ccsc3)N(CCCCO)C=C2C1=O (stereo not drawn)	none
Cc1cc(C)n(C(C)CNS(=O)(=O)c2ccccc2)n1 (stereo not drawn)	none
CCN(CC)C(=O)Cn1c(SCCOc2ccc(Cl)cc2)nc2ccccc21	TDP1 cell noCPT 21µM, DT40 TDP1 CPT inconclusive (no result: HT1080 IDH1KD tx, HT1080NT lethal)
NC(CCc1ccccc1)c1csc(Nc2nncc3ccccc23)n1 (stereo not drawn)	TDP1 cell noCPT 21µM, HT1080 IDH1KD tx inconclusive, DT40 TDP1 CPT 21µM, HT1080NT lethal inconclusive
O=[N+]([O-])c1cc([N+](=O)[O-])c2cc3ccccc3nc2c1	TDP1 cell noCPT 0.52µM, HT1080 IDH1KD tx 4.6µM, DT40 TDP1 CPT 0.26µM, KB-3-1 tox 3.7µM, HT1080NT lethal 16µM
CCCCCCCCCCCCCC[n+]1ccc(C)cc1	TDP1 cell noCPT 0.376µM, DT40 TDP1 CPT 0.422µM (no result: KB-V1 cytotox, HT1080 IDH1KD tx, KB-3-1 tox, HT1080NT lethal)
C#CCOCCOCCOCCNc1nc(N2CCN(C(=O)CCCCCCCCCCNC(=O)[C@H](CCCCN)n3cc(C)nn3)CC2)nc(N2CCN(C(=O)CCCCCCCCCCNC(=O)[C@@H]([C@H](C)O)n3cc(C)nn3)CC2)n1	TDP1 cell noCPT inconclusive, KB-V1 cytotox inconclusive, HT1080 IDH1KD tx inconclusive, DT40 TDP1 CPT inconclusive, KB-3-1 tox 21µM, HT1080NT lethal 10µM
CN1CCN(c2c(F)cc3c(=O)c(C(=O)O)cn4c3c2SCC4)CC1	TDP1 cell noCPT 11.6µM, DT40 TDP1 CPT 13µM
COc1cc(F)ccc1-c1csc(C(C)(O)c2ccc(F)c(F)c2)n1 (stereo not drawn)	TDP1 cell noCPT 18µM, HT1080 IDH1KD tx inconclusive, DT40 TDP1 CPT inconclusive
COc1ccc(CC(=O)N2CCc3cc(OC)c(OC)cc3C2COc2ccc(OC)cc2)cc1 (stereo not drawn)	TDP1 cell noCPT 16.4µM, KB-V1 cytotox inconclusive, DT40 TDP1 CPT inconclusive (no result: HT1080 IDH1KD tx, HT1080NT lethal)
O=C(c1cccc(Cl)c1)N1CCC(=O)N(C(CO)Cc2ccccc2)CC1 (stereo not drawn)	none
CCCCNC(=O)c1onc(CSc2nc3ccccc3[nH]2)c1C(=O)NCCCC	TDP1 cell noCPT inconclusive, DT40 TDP1 CPT inconclusive
CCCCCNc1nc2c(-c3ccccc3)nnn2c2ccccc12	none (no result: HT1080 IDH1KD tx, HT1080NT lethal)
Cc1sc(NC(=O)C2C3CCC(C3)C2C(=O)O)c(C(N)=O)c1-c1ccc(C(C)(C)C)cc1 (stereo not drawn)	TDP1 cell noCPT 11.6µM, HT1080 IDH1KD tx inconclusive, DT40 TDP1 CPT inconclusive, HT1080NT lethal inconclusive
CC(=O)N1CCN(C(C(=O)Nc2c(C)cccc2C)c2ccccc2OC(F)(F)F)CC1 (stereo not drawn)	KB-V1 cytotox inconclusive
COCCN(C(=O)CSc1nnc(-c2ccncc2)n1C)c1c(N)n(CC(C)C)c(=O)[nH]c1=O	none
O=C(NCCc1ccccc1)c1ccccc1NC(=O)C1CC=CCC1C(=O)O (stereo not drawn)	TDP1 cell noCPT 16µM, DT40 TDP1 CPT 15µM
CCOC(=O)CN1C(=N)N(c2nc(NC(C)C)nc(NC(C)C)n2)CC1=O	none
C[C@H](NC(=O)OC(C)(C)C)C(=O)c1ccco1	none (no result: HT1080 IDH1KD tx, HT1080NT lethal)
NC(Cc1ccc(F)cc1)c1csc(Nc2cc(NCc3ccco3)ncn2)n1 (stereo not drawn)	TDP1 cell noCPT 20.6µM, KB-V1 cytotox inconclusive, HT1080 IDH1KD tx 16.4µM, DT40 TDP1 CPT 23.1µM, HT1080NT lethal 18.4µM
CC(C(=O)N1c2ccccc2CC1C)N1CCN(S(=O)(=O)c2ccccc2F)CC1 (stereo not drawn)	TDP1 cell noCPT inconclusive, DT40 TDP1 CPT inconclusive
O=c1c(-c2c(O)cc(O)c3c2O[C@H](c2ccc(O)cc2)CC3)c(-c2ccc(O)cc2)oc2cc(O)cc(O)c12	TDP1 cell noCPT 5.2µM, DT40 TDP1 CPT inconclusive
CC(C)Oc1ccc2ccccc2c1CNC[C@H]1O[C@@H](n2ccc(N)nc2=O)[C@H](O)[C@@H]1O	none
OC(COc1ccc(F)cc1Cl)CN1CCC(Cc2ccccc2)CC1 (stereo not drawn)	TDP1 cell noCPT 21µM, DT40 TDP1 CPT inconclusive
Cc1ccc2nc(SCC(=O)N3CCC4(CC3)CC4C(=O)Nc3ccc(F)c(F)c3)[nH]c2c1 (stereo not drawn)	TDP1 cell noCPT 23µM, DT40 TDP1 CPT inconclusive (no result: KB-V1 cytotox, HT1080 IDH1KD tx, KB-3-1 tox, HT1080NT lethal)
CCCCCCCC/C=C\CCCCCCCC(=O)OCC(CO)OC(=O)CCCCCCC/C=C\CCCCCCCC (stereo not drawn)	none (no result: KB-V1 cytotox, HT1080 IDH1KD tx, KB-3-1 tox, HT1080NT lethal)
C#CCN1C=CC(=O)[C@@H](OC(=O)Nc2ccccc2Br)[C@H]1c1ccccc1Br	TDP1 cell noCPT inconclusive, DT40 TDP1 CPT 23.1µM
CC(C)(c1ccccc1)c1ccc(OCC(O)CN2CCCC2)cc1 (stereo not drawn)	TDP1 cell noCPT inconclusive, HT1080 IDH1KD tx inconclusive, DT40 TDP1 CPT inconclusive, KB-3-1 tox inconclusive, HT1080NT lethal inconclusive
